GPR151 ag – human GPR151 activation. activation, % at 11.2 µM. Q8TDV0. 1% of 650,000 active. PathHunter beta-arrestin GPR151 cells, luminescence; in the data active = activation above about 4.9%;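 also: 0% = median of compound wells and 100% = cells with positive control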
TEAD-YAP inh – TEAD-YAP interaction inhibition | HEK-TIYL cells, TEAD-Gal4/YAP UAS-luciferase luminescence | inhibition, % at 9.12 µM | 1.4% of 640,000 active; in the data active = inhibition above about 32%;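 also: 0% = median of test compound wells and 100% = reference inhibitor wells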
MITF inh – blocks human microphthalmia-associated transcription factor; AID 1259374; 0.91% of 650,000 active; inhibition, % at 2.6 µM; AlphaScreen MITF homodimerization, bead proximity signal; O75030; in the data active = inhibition above about 50%;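 also: 0% = vehicle wells with protein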
FBW7 act – human FBW7 E3 ligase activation, primary screen. AlphaScreen FBW7–phospho-cyclin E peptide binding, activator screen. normalized activity (activation), % at 26.1 µM. 0.13% of 650,000 active. AID 1259310; in the data active = normalized activity above about 1.9%;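 also: purified mutant Fbw7 with reduced substrate affinity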
Target sequence (Q969H0 whole entry, looked up): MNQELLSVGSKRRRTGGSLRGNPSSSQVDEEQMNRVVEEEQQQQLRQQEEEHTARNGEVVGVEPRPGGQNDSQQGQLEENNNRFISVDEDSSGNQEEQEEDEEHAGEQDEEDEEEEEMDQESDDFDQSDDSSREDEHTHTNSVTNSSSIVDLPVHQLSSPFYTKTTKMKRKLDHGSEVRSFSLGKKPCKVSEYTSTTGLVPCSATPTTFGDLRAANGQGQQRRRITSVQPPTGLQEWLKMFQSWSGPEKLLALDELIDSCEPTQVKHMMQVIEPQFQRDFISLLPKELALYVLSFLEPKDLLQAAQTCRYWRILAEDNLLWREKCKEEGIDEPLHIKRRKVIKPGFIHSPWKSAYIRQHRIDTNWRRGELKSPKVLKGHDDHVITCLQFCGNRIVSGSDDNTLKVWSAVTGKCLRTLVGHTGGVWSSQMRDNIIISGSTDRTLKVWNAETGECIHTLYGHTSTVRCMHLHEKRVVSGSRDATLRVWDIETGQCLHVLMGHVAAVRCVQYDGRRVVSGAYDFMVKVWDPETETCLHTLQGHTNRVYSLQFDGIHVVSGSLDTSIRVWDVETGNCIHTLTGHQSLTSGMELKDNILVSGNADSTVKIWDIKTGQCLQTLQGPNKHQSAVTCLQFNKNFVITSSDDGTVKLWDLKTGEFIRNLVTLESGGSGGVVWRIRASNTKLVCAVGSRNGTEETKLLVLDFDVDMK
MITF confirm – human MITF inhibition, confirmation | shares compounds with MITF inh | AlphaScreen MITF homodimerization, biotin/His-MITF beads | inhibition, % at 2.6 µM | 16% of 4,700 active | AID 1259372;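 active = inhibition above a cutoff derived from the DMSO control wells, cut at about 28% in these data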;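 also: 0% = MITF dimer wells with DMSO only; inhibitors lower the bead chemiluminescence by keeping MITF from dimerizing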
AlphaScreen DR – AlphaScreen optical interference, dose response counter-screen; 6% of 480 active; AID 1259373; AlphaScreen optical interference counterscreen, cell-free; shares compounds with MITF inh; IC50, µM; call rule not given here
AlphaScreen intf2 – counter-screen: compounds optically interfering with AlphaScreen | shares compounds with MITF inh | LysRS AlphaScreen counterscreen, signal interference, triplicate | inhibition, % at 2.6 µM | 7.6% of 4,700 active;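 active = inhibition above a cutoff derived from the DMSO control wells, cut at about 30% in these data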
* = called active by the depositor; · = no result shown. An excerpt weighted towards active compounds, which were near 3.5% of everything screened.

SMILES	GPR151 ag	TEAD-YAP inh	MITF inh	FBW7 act	MITF confirm	AlphaScreen intf2	others
CN(C)CCN(C)Cc1cccc2ccccc12	1	4	60*	0	-1	1
O=C(N/N=C\c1cccc([N+](=O)[O-])c1)c1cnccn1	-1	-21	66*	0	1	15
CN(CCC#N)C(=O)COC(=O)c1c2c(nc3ccccc13)/C(=C/c1ccco1)CC2	1	-25	73*	0	80*	-4	AlphaScreen DR=>6.9
Cc1nc2ncccn2c1-c1csc(Nc2ccc(N(C)C)cc2)n1	-2	52*	26	0	·	·
COc1cc(OC)c(OC)cc1CN1CCN(Cc2ccccc2C)CC1	1	1	74*	0	-13	3
Cc1cc(NCCO)n2c(nc3ccccc32)c1C#N	0	-4	-6	0	·	·
OCCN(Cc1ccccc1)Cc1ccc(C(F)(F)F)cc1	3	1	52*	0	-3	0
CCOC(=O)c1ccc(NC(=O)CN2CCN(CC(=O)c3ccco3)CC2)cc1	0	2	79*	0	5	20
CCOC(=O)Cn1nc(C)n2c(cc3occc32)c1=O	1	10	-2	0	·	·
Clc1cc(Br)ccc1OCCCCn1ccnc1	0	-8	74*	0	2	6
Cc1ccc(NC(=O)CSc2nnc(Cc3cccn3C)n2C)cc1Cl	2	6	16	0	·	·
Cn1cccc1Cc1nnc(SCC(=O)N2CCc3ccccc32)n1C	3	7	3	0	·	·
CCN(CC)C(=O)C1CCCN(Cc2cccc(OC)c2)C1 (stereo unspecified)	1	0	56*	0	-1	2
COc1cc(C(=O)N2c3ccccc3N3C(c4c(C)c(C)cc(C)c4C)=NON23)cc(OC)c1OC	0	14	14	0	·	·
CCc1cccc(NC(=O)N[C@H]2C[C@H]3C(=O)N[C@H](CC(C)C)C(=O)N3C2)c1	-1	5	2	0	·	·
O=C(Nc1ccc2nn(-c3ccccc3)nc2c1)C(F)(F)F	0	-16	-17	0	·	·
O=C(/C=C/c1ccc([N+](=O)[O-])cc1)Nc1ccc(O)cc1C(=O)O	-1	12	14	0	·	·
c1ccc(C2C3=C(CCCC3)SC3=C2CCCC3)cc1	0	7	70*	0	-1	-7
COc1ccc(OC)c(N2C(=O)NC(=O)/C(=C\c3ccc([N+](=O)[O-])o3)C2=O)c1	0	-7	47	0	·	·
O=C1COc2ccc(C(=O)COC(=O)CNC(=O)c3ccc(F)cc3)cc2N1	-1	-10	-5	0	·	·
COc1ccc(CCNc2ccc(Cl)cn2)cc1OC	-1	-10	97*	0	-12	-6
COc1ccccc1N=c1scc(-c2ccc3c(c2)NC(=O)CO3)n1CC1CCCO1 (stereo unspecified)	4	1	26	1	·	·
O=C(/C=C/c1ccccc1)Nc1cc2ccccc2oc1=O	1	-12	-4	0	·	·
O=C(COC(=O)c1cc(Br)ccc1O)c1ccccc1	3	14	8	0	·	·
COc1ccc(OC)c(/C=N\NC(=O)CNc2ccccc2C)c1	-1	14	63*	0	-1	0
SMILES	GPR151 ag	TEAD-YAP inh	MITF inh	FBW7 act	MITF confirm	AlphaScreen intf2	others
COc1cccc(-c2cc(C(=O)N3CCN(Cc4ccccc4)CC3)on2)c1	-1	-8	-11	0	·	·
CC(=O)N1CCCN(c2ccc(S(C)(=O)=O)cc2)CC1	1	4	3	0	·	·
O=C(OCCN1CCOCC1)c1ccc(O)c(O)c1	1	4	17	0	·	·
CCn1c2ccccc2c2cc(CN3CCN(Cc4ccc(C(F)(F)F)cc4)CC3)ccc21	4	-7	54*	0	17	20
CCCCC[C@H](O)/C=C/[C@H]1C(=O)C[C@H](O)[C@@H]1C/C=C\CCCC(=O)OCC(O)CO (stereo partly specified)	1	·	71*	·	-6	-3
Nc1nnc(CC(=O)N/N=C\c2ccccc2O)s1	1	-2	9	-2	·	·
O=C(CN1CCC(N2CCCCC2)CC1)NC(c1ccccc1)c1ccccc1	0	-6	14	0	·	·
CCCCCC(=O)NNS(=O)(=O)c1ccc(Cl)cc1	-1	9	6	0	·	·
Oc1ccc(-c2csc(Nc3ccc(Cl)cc3)n2)cc1O	-1	-75	-1	0	·	·
COc1ccc(OCC(=O)OCC(=O)COC(=O)COc2ccc(OC)cc2)cc1	-1	4	77*	0	11	6
O=C1COc2cc(-c3c(N4CCCC4)c(=O)c3=O)ccc2N1	-3	-4	13	0	·	·
O=c1oc2ccc3ccccc3c2cc1-c1nc(-c2ccc([N+](=O)[O-])cc2)n[nH]1	1	5	72*	0	7	13
O=C(c1ccc([N+](=O)[O-])cc1)N1CCSC1c1ccc(Br)cc1 (stereo unspecified)	-1	0	70*	2	-13	-3
O=C(COc1ccccc1)N1CCC(Cn2cnc3ccccc32)CC1	-1	7	56*	0	9	12
CC1CCC(N2CCN(Cc3ccc(Cl)cc3)CC2)CC1 (stereo unspecified)	-1	-10	69*	0	11	17
COc1ccc(CN2CCN(C(=O)c3ccccc3F)CC2)cc1OCc1ccccc1	2	4	43	0	·	·
COc1cccc(OC)c1C(=O)Nc1ccc([N+](=O)[O-])cn1	0	5	10	0	·	·
c1ccc(CN2CCC(NCc3ccc(-n4ccnc4)cc3)CC2)cc1	3	3	51*	0	11	17
O=C(Nc1nc2ccc(F)cc2s1)c1cccc(Oc2ccccc2)c1	-1	-11	-3	0	·	·
O=[N+]([O-])c1cccc(OCCCN2CCN(Cc3ccccc3)CC2)c1	-2	2	76*	0	3	0
O=C1C2CCCN2C(=O)N1c1ccc(Br)cc1 (stereo unspecified)	0	-8	51*	0	10	16
CN(C)CCCN(CCCN(C)C)Cc1ccc(F)c(F)c1	0	-1	56*	0	-12	-1
Cc1c(N=c2scc(-c3ccccc3)n2-c2c(C)n(C)n(-c3ccccc3)c2=O)c(=O)n(-c2ccccc2)n1C	-1	5	8	0	·	·
Cc1[nH]c(-c2ccc(F)cc2)cc1C(=O)N1CCCC1	5	-6	2	0	·	·
Oc1c(Cl)cc(CN2CCCCC2)c2cccnc12	1	83*	110*	-1	110*	101*
CNC(=S)Nc1cc2oc3ccccc3c2cc1OC	-2	-17	5	0	·	·
